# Laboratory results taken from PubChem BioAssay AID2613 (National Center for Advancing Translational Sciences (NCATS), 2010).
# Records with an inconclusive call do not appear. Values without a mark were called inactive. Calls of active or inactive are those of the source. Calls come from the whole dose curve; as a rule, active = well fitted inhibition curve with a large enough effect; inconclusive = small, poorly fitted or top-dose-only effect; inactive = flat fitted curve, though single readings scatter.
# Target: Lysosomal acid glucosylceramidase (Homo sapiens) (UniProt P04062)
# Experiment: qHTS Assay for Inhibitors and Activators of N370S glucocerebrosidase as a Potential Chaperone Treatment of Gaucher Disease: Activity in N370S Spleen Homogenate Using a Red Fluorescent Substrate
# Conditions: red fluorogenic substrate; series mostly up to 49.6 µM; activity change, negative = inhibition: at the top concentration
# From the text: NIH Chemical Genomics Center [NCGC]
# NIH Molecular Libraries Probe Production Centers Network [MLPCN]
# Assay Submitter (PI): Wei Zheng
# Glucocerebrosidase (GC) catalyzes the hydrolysis of beta-glucocerebroside to glucose and ceramide in lysosomes. Mutations in the glucocerebrosidase gene result in Gaucher disease, an autosomal recessive lysosomal storage disorder. Many of the mutations encountered in patients with Gaucher disease are missense alterations that may cause misfolding, decreased stability and/or mistrafficking of this lysosomal protein. […] These inhibitors include iminosugar analogs and three non-iminosugar inhibitors identified from a previous HTS of 62,000 compounds with the wild type recombinant enzyme. However, the enhancement of enzyme activity by the chaperone action of an enzyme inhibitor must be balanced against the direct inhibition of the enzyme. An enzyme activator could also function as a chaperone by binding to the enzyme and helping to correct its misfolding and mistrafficking. While activators for GC have not yet been identified, they may have better therapeutic potential than inhibitors. Therefore the discovery and development of chemical activators may provide a new strategy for the chaperone therapy.
# We have optimized a new assay using N370S mutant GC derived from the spleen of a Gaucher patient. […] In addition, the MLPCN compound library has expanded, which increases the chance of finding new and better probes.
# This confirmation assay tests for compound activity in spleen homogenate from a patient homozygous for the N370S mutation using an alternate resorufin-based substrate.
# NCGC Assay Protocol Summary:
# This is a fluorogenic enzyme assay with resorufin-beta-D-glucopyranoside as the substrate and mutant N370S glucocerebrosidase from human spleen homogenate as the enzyme preparation. Upon the hydrolysis of this fluorogenic substrate, the resulting product, […] which can be detected by a standard fluorescence plate reader. Data were normalized to the controls for basal activity (without enzyme) and 100% activity (with enzyme). The AC50 values were determined from concentration-response data modeled with the standard Hill equation.
# Assay buffer: 50 mM citric acid (titrated with potassium phosphate to pH 5.0), 100 mM potassium chloride, 10 mM sodium chloride, 1 mM magnesium chloride, 0.01% Tween-20.
# 1536-well assay protocol:
# (1) Add 2 ul/well of spleen homogenate (27 ug final)
# (2) Add 23 nL compounds in DMSO solution. The final titration was 0.5 nM to 58 uM.
# (3) Add 2 ul of substrate (1 mM final)
# (4) Incubate at 37C for 40 min.
# (5) Add 2 ul stop solution (1M NaOH and 1M Glycine mixture, pH 10)
# (6) Detect the assay plate in a ViewLux plate reader (PerkinElmer) with Ex=365 nm and Em=440nm.
# Keywords: Glucocerebrosidase, beta-glucosidase, Gaucher Disease, pharmacological chaperone, chaperone therapy, high throughput screening, glucocerebrosidase inhibitor, MLSMR, MLSCN, NIH Roadmap, qHTS and NCGC
# Sequence of Lysosomal acid glucosylceramidase (Homo sapiens) (P04062 whole entry N409S): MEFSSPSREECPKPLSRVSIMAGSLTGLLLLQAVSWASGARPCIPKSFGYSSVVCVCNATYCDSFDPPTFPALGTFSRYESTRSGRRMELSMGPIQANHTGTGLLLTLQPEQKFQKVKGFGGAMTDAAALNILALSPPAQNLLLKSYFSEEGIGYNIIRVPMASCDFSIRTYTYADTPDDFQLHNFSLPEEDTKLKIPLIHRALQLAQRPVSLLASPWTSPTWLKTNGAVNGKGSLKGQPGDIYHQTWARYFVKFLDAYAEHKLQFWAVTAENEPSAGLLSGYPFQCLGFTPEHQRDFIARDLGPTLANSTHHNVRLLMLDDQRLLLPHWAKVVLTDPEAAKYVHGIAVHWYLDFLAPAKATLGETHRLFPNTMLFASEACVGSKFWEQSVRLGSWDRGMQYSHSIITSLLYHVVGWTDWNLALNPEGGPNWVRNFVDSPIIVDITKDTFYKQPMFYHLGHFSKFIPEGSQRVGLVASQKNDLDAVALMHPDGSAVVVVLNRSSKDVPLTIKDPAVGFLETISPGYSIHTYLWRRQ
SMILES,Potency,"activity change, negative = inhibition"
Cc1cc(N2CCCCC2)nc2ccc(NC(=O)C3CCC(C)CC3)cc12 (stereo not given),17.8 µM (active),–
O=c1cc(N2CCCCC2)c(-c2ccccc2)nn1Cc1c(Cl)cccc1Cl,–,-2.62%
CC(=O)Nc1ccc(NC(=O)COc2ccccc2C(=O)Nc2cccc(Cl)c2Cl)cc1,–,-0.549%
Cc1ccc(NC(=O)COc2ccccc2C(=O)Nc2ccccc2)cc1Cl,–,-0.617%
CCN(CC)c1cc(C)c2cc(NC(=O)C3CCC(C)CC3)ccc2n1 (stereo not given),28.2 µM (active),–
Cc1cc(N2CCOCC2)nc2ccc(NC(=O)C3CCC(C)CC3)cc12 (stereo not given),3.16 µM (active),–
OCCNc1nc(Nc2ccc(Cl)cc2)nc(N2CCCC2)n1,35.5 µM (active),–
O=C(Nc1cc(Br)ccc1O)c1cnn2c(C(F)F)cc(C3CC3)nc12,–,0.46%
Nc1nc(-c2ccccc2)c(N=Nc2ccc(Cl)cc2)s1,–,-1.35%
CSc1ccc(NC(=O)Nc2cc(C)ccn2)cc1,–,-0.0114%
COc1ccccc1C(=O)COC(=O)c1ccccc1OCC(=O)Nc1ccc(SC(F)F)cc1,–,1.36%
N#Cc1ccccc1Sc1ccccc1C(=O)OCC(=O)NC12CC3CC(CC(C3)C1)C2,–,-6.41%
O=C(Nc1ccccc1)c1ccc(NS(=O)(=O)c2ccccc2)cc1,–,7.4%
CC(C)(C)C(=O)OCCNc1nc(-c2ccccc2)nc2ccccc12,3.98 µM (active),–
Cc1ccc(S(=O)(=O)Nc2ccc(C(=O)NCc3ccccc3)cc2)cc1,–,-14.8%
CCc1ccc(NC(=O)c2cnn3c(C(F)F)cc(C)nc23)cc1,–,-11.1%
Cc1cccc(/C=N/NC(=O)NC23CC4CC(CC(C4)C2)C3)n1,–,-9.91%
Cc1cc(N2CCOCC2)nc2ccc(NC(=O)CCC(=O)NC3CCCCC3)cc12,–,-14.8%
O=C(COc1ccccc1C(=O)c1cnn(-c2ccccc2)c1)Nc1ccccc1,–,-1.7%
O=S(=O)(c1ccc(Cl)cc1)N1CCN(c2nc(-c3cccs3)nc3ccccc23)CC1,0.891 µM (active),–

SMILES,Potency,"activity change, negative = inhibition"
CC1(C)CC(=O)C2=C(C1)c1c(ccc3ccccc13)NC2c1ccc(Br)o1 (stereo not given),–,-4.56%
CC1CC(C)CN(C(=O)CSc2nc(Cc3cccs3)nc3ccccc23)C1 (stereo not given),–,-2.19%
CCOc1ccccc1NC(=O)CN(c1ccc(C)cc1)S(=O)(=O)c1c(C)noc1C,–,3.15%
CCOc1ccc(N(CC(=O)Nc2ccc(C)cc2)S(=O)(=O)c2c(C)[nH]c(=O)[nH]c2=O)cc1,12.6 µM (active),–
CCc1cc(C(=O)N/N=C/c2c(C)[nH]c3ccccc23)cs1,–,0.119%
N=c1c2c(-c3ccccc3)c(-c3ccccc3)n(Cc3ccco3)c2ncn1CCCn1ccnc1,7.94 µM (active),–
Cc1cc(N2CCOCC2)nc2ccc(NC(=O)CCC3CCCC3)cc12,15.8 µM (active),–
O=C(Nc1cnn(Cc2ccc(F)cc2)c1)c1cnn2c(C(F)F)cc(-c3ccccc3)nc12,–,5.28%
Cc1cc(N2CCOCC2)nc2ccc(NC(=O)c3ccco3)cc12,–,-10.1%
Clc1ccccc1-c1nccc(NCc2ccccc2)n1,3.55 µM (active),–
COc1ccccc1NC(=O)COc1ccccc1C(=O)Nc1ccccc1,–,-5.3%
Cc1cc(N2CCN(c3ncccn3)CC2)nc2ccc(NC(=O)C3CCC(C)CC3)cc12 (stereo not given),5.01 µM (active),–
Cc1cc(C)cc(N(CC(=O)NC2CCCCCC2)S(=O)(=O)c2c(C)[nH]c(=O)[nH]c2=O)c1,0.794 µM (active),–
O=C(Nc1nccs1)c1ccc(NS(=O)(=O)c2ccc(Cl)cc2)cc1,–,-6.72%
COc1cc(OC)c2c(N)c(C#N)c(C(F)(F)C(F)(F)F)nc2c1,–,4.03%
CCC(C)NC(=O)COC(=O)c1ccccc1OCC(=O)Nc1ccc(Br)cc1 (stereo not given),–,0.863%
COc1cc(OC)cc(C(=O)N[C@H](C(=O)OCC(=O)Nc2cccc(F)c2)C(C)C)c1,–,-11.2%
COC(=O)c1ccccc1NC(=O)c1ccc2c(c1)C(=O)N(Cc1ccccc1)C2=O,–,4.22%
CCCCNC(=O)c1ccc(NS(=O)(=O)c2ccccc2)cc1,–,-6.21%
S=C(NCCCc1cnc[nH]1)NCCCN(Cc1ccc(Cl)c(Cl)c1)c1ccc(Br)cn1,2.24 µM (active),–
